In the library only some 3.9% were active in any assay of this set; here they are far more common.
TRAIL sens C8: viability loss with TRAIL in NB7+C8 cells, primary screen, TRAIL sensitizer project, cell-based, ATPlite luminescence; inhibition (viability loss, TRAIL sensitization), % at 10 µM; actives 1% (n = 360,000); AID 624354, 2012;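 active = compounds causing at least 50% loss of cell viability in the single-dose screen, relative to plate controls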
HIF-2a block: HIF-2a reporter inhibitors, primary screen, luminescence, 786-0 RCC cells; AID 624352, 2012; actives 0.72% (n = 360,000); inhibition, % at 18.8 µM; 786-0 RCC cells HIF-2a reporter, luciferase luminescence, overnight;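 active = inhibition of the luminescence signal of 40% or more relative to plate controls, in a single-dose primary screen at 18.75 µM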
TROY NFkB inh: inhibitors of TROY-driven NF-kB signaling, primary screen, Q293 LMP1-TROYcd cells, NF-kB luciferase, uHTS. Q293 LMP1-TROYcd NF-kB luciferase reporter, 4 h. inhibition, % at 10 µM. actives 0.98% (n = 360,000);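 active = compounds whose plate-normalised and pattern-corrected inhibition of the luciferase reporter signal at the single screening dose is 50% or more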
TWEAK-Fn14 inh: inhibitors of TWEAK-Fn14 signaling, primary screen, luciferase reporter cells, uHTS | TWEAK-stimulated Fn14 reporter cells, luciferase luminescence, 8 h | inhibition, % at 10 µM | actives 2% (n = 360,000); in the data active = inhibition above about 50%
aSyn UTR inh: MLPCN primary screen, SNCA 5' untranslated region; inhibition, % (tested at 7.5 µM); alpha-synuclein 5'UTR reporter, inhibitor activity; AID 1813, 2009; actives 0.82% (n = 300,000); in the data active = inhibition above about 60%;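 note: H4 neuroglioblastoma cells stably carrying SNCA 5'UTR luciferase fusion; 0% = DMSO wells and 100% = positive control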
HSP90 inh: HSP90 inhibitors, primary screen, cell lysate, luminescence; Heat shock protein HSP 90 (rabbit reticulocyte lysate; luciferase refolding); Rabbit reticulocyte lysate, luciferase refolding luminescence, 3 h; inhibition, % at 5.6 µM; actives 0.91% (n = 290,000); AID 1789, 2009;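 active = inhibition above the screen-wide mean plus 3 SD, computed separately per campaign, cut at about 16% in these data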;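 note: 0% = DMSO wells and 100% = 60 µM geldanamycin wells; inhibitors lower the luminescence because luciferase stays unfolded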
The depositor's hits bear a star; . = no result shown.

SMILES	TRAIL sens C8	HIF-2a block	TROY NFkB inh	TWEAK-Fn14 inh	aSyn UTR inh	HSP90 inh
O=C(c1ccc(Cl)c(Cl)c1)N1CCC(=O)N([C@H](COCc2cccc(C(F)(F)F)c2)Cc2ccccc2)CC1	15	-2	17	27	.	.
CC(=O)c1ccc(S(=O)(=O)NCCCC(=O)N(C)Cc2ccc3c(c2)OCO3)cc1	8	11	12	-3	.	.
N#CC1C=Cc2ccccc2N1C(=O)c1ccccc1 (stereo not drawn)	20	11	-12	7	-1	0
COc1ccc(C=C2OC(=O)C(C(C)=O)=C2O)cc1	84*	-77	-20	13	.	.
Cc1nc2c(OCc3ccc(C#N)cc3)cccn2c1N(C)Cc1cccs1	-12	-14	6	17	.	.
OCC1OC(n2cnc3c(SCc4ccccc4)ncnc32)C(O)C1O (stereo not drawn)	55*	-67	-44	-20	.	.
Cc1ccc(C(=O)Nc2ccccc2C(=O)O)cc1S(=O)(=O)Nc1ccc(Br)cc1	12	4	51*	6	7	.
N/C(=N\OC(=O)c1ccccc1Cl)c1cccnc1	69*	-222	-37	10	-168	-2
O=C1C=C(N2CCOCC2)c2ccccc2C1=O	93*	37	12	10	114*	11
COc1ccc(CCNC(=O)C2CCCN(S(=O)(=O)c3cc(C)ccc3OC)C2)cc1OC (stereo not drawn)	-12	1	2	-15	6	-4
CCOc1ccc(-c2cc(CCCC(=O)N3CCN(c4ccc(OC)cc4)CC3)no2)cc1	-3	50*	20	42	48	-4
CN1CCN(S(=O)(=O)c2cccc(C(=O)N(C)CC(=O)Nc3ccc(Cl)c(Cl)c3)c2)CC1	2	6	14	1	.	.
COc1ccc(CNC(=O)Cc2ccc(NC(=O)C3=C(C)OCCS3)cc2)cc1	71*	-170	-24	-10	-13	1
CCCCC(=O)NC(NC(=S)N1CCOCC1)C(Cl)(Cl)Cl (stereo not drawn)	-7	11	12	3	-12	6
O=C(NN1CCCCC1)NN1CCCCC1	-11	5	1	-9	.	.
O=C(O)c1cc2ccccc2c(N=Nc2cccnc2)c1O	-7	73*	14	26	41	-2
CC(=O)N(CCc1ccccc1C)Cc1cc2cc3c(cc2[nH]c1=O)OCO3	11	16	.	100*	12	3
CCN(CC)C(=O)C1=C(C)N(Cc2ccccc2)C(=O)C(CC(=O)NCc2cccc3ccccc23)C1 (stereo not drawn)	-4	9	9	-9	.	.
O=C(Nc1ccc(F)c(Cl)c1)C1CC2CCC1C2 (stereo not drawn)	7	-31	-12	2	-2	.
COC(=O)c1ccccc1NC(=O)c1cc(-c2ccc(O)cc2)on1	51*	-32	-7	-23	-14	-1
COc1ccc(C2CC(=O)c3sc(NC(C)=O)nc3C2)cc1 (stereo not drawn)	9	-34	62*	72*	-75	2
CC(=O)N1CCN(c2ccc(NC(=O)c3ccc4c(c3)OCO4)cc2)CC1	-19	19	-5	-25	6	-2
COc1cccc(CN(C(=O)Cc2c[nH]c3ccccc23)C(C(=O)NC2CCCCC2)c2cccs2)c1 (stereo not drawn)	9	0	13	53*	26	1
COc1cc(/C=N/NC(=O)c2nnn(-c3nonc3N)c2C(C)C)ccc1OCc1ccc(F)cc1	32	-2	38	76*	-143	0
CCOc1ccccc1/C=C(/NC(=O)c1ccccc1)C(=O)N(CC)CC	0	12	50*	58*	29	3
SMILES	TRAIL sens C8	HIF-2a block	TROY NFkB inh	TWEAK-Fn14 inh	aSyn UTR inh	HSP90 inh
O=C1NC[C@H](CCCCN2CCN(CCC3CCCCC3)C(=O)C2=O)N(CCc2ccc(O)cc2)C1=O	0	2	8	5	.	.
Cc1sc2nc(SCC(=O)Nc3ccc(Cl)c(C(=O)O)c3)[nH]c(=O)c2c1C	10	-93	25	52*	.	.
C/C(=N\Nc1cccc2cccnc12)c1ccc(N)cc1	2	-184	62*	50	-93	2
COc1ccc(COC(=O)c2cc([N+](=O)[O-])ccc2N2CCOCC2)cc1F	-17	29	10	36	68*	.
O=S1(=O)N=C(Nc2nc3c(s2)CCCC3)c2ccccc21	75*	-180	-58	17	.	3
O=S(=O)(Nc1cccc(F)c1)c1ccc(S(=O)(=O)N2CCOCC2)cc1	4	16	-15	10	.	.
CN(C)C1CN(Cc2cn(Cc3ccc(Cl)cc3)nn2)S(=O)(=O)C1 (stereo not drawn)	-23	-2	6	-9	.	.
COC(=O)c1ccc(C(=O)NC2CCCc3c2cnn3-c2ccc(C)c(C)c2)cc1 (stereo not drawn)	26	-19	26	28	104*	-4
CN(Cc1ccccn1)C(=O)c1cc(COc2ccc(F)c(F)c2)on1	-8	-261	-58	1	.	.
COc1ccc(-c2csc(NC(=O)c3ccc(OCC(=O)N4CCOCC4)c(OC)c3)n2)cc1	32	-64	37	46	-45	-4
CCCCCCCCN1C(=O)[C@H](CC(=O)N2CCOCC2)C[C@@]2(C(=O)OC)CC(C)(C)CC=C12	1	-1	.	.	.	.
Cc1ccc(C)c(Oc2cc(NC(=O)CCCn3nc(C)c([N+](=O)[O-])c3C)cc([N+](=O)[O-])c2)c1	27	4	44	73*	18	-3
COc1ccc(/C=C(\NC(=O)c2ccc(OC)cc2)C(=O)Nc2cccc(C(=O)O)c2)cc1	4	-18	-23	-3	-1	3
CN(C(=O)CN1C(=O)c2ccccc2S1(=O)=O)C1CCCCC1	-17	-67	75*	70*	.	.
COc1ccccc1NC(CC(=O)c1ccccc1)C(=O)OCC(=O)c1ccc(F)cc1 (stereo not drawn)	68*	-209	43	24	-235	7
CC(C)(C)c1cc(NC(=O)Nc2ccccc2)no1	16	-228	-20	-10	-197	-1
Cc1cc(C)c2nc(NNC(=O)c3ccc(S(=O)(=O)N4CCCCC4)cc3)sc2c1	-2	-15	-3	-23	46	6
O=C1c2ccccc2-c2nnc(-c3ccccc3)cc21	75*	-77	-21	72*	37	0

Screening results from PubChem.
